The campaign covered roughly 53,000 sequences. About 3,700 (7%) were called active.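 How the source made its calls: active means gene knockdowns whose robust z-score for IL-1 alpha signal is at least 2 or at most -2, so actives lie on both sides; inactive means the rest.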 The sample as a whole holds a higher share of actives than the screen did.

This is an account of results in PubChem BioAssay AID1508600 (Functional Genomics Laboratory (NCATS/FGL), 2020).

The assay in a line: Components of the Cytosolic LPS Sensing Pathway: Gene Identification via Genome-wide siRNA Screen.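 Further: robust z of the log signal after scaling to non-targeting control siRNA wells of the plate.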 Particulars: RAW264.7 macrophages, IL-1a HTRF, actives lie on both sides, screened at 100 nM (by protocol), cells primed 5 h with Pam3CSK4 first. In outline: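 Supernatant IL-1a by HTRF from RAW264.7 cells primed with Pam3CSK4 (5 hours) and transfected with LipidA (24 hour) after 48h siRNA knockdown at 100 nM; cell viability checked with CellTiter-Glo.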
Background: In TR-FRET formats the signal depends on donor and acceptor labels being close together.
On to GCGAGUAGGACCAGUGAAATT against Xpo1, for which the z-score is -2.67 (active). Then GCAGAUACCAUGAUACAGUTT against Med20, with -0.154 (inactive); and GGAUCCAGAACUAAAAAUCTT against Pcdhga2, with 0.193 (inactive). To GGAACAGGAAUAUGAAAGATT against Olfr836 belongs -0.903 (inactive). Consider CGACCUGACUUUUCUUAGGTT against Dynlrb2, for which the z-score is 0.855 (inactive). To GGCUGAACAAGAGAAACCATT against Ppdpf belongs -2.49 (active); to GGCUGCUUUACUGAAGUAATT against C2cd6, 1.29 (inactive). Then GCACCUGAGAAGCUCAUUGTT against Chil5, with -1.96 (inactive); and CCUAAGUUCCUGAAAAUAUTT against Epha5, with -0.454 (inactive).

In the case of GCCCAACUAAGCAAUAAUATT against Fam216b, the z-score is 0.395 (inactive). To GGUUCGUCGCCUUUUAGGGTT against Alx4 belongs 3.74 (active); to GGUUCUUUGGAAUGCUUUUTT against Myl12a, 2.76 (active); to GGUACAGAAACAGUUAGUUTT against Olfr432, 0.328 (inactive). To GGCUAAACUGAAGGAAUUCTT against Fkbp10 belongs 0.875 (inactive); to GGAAUAGGGAGGUAACCAGTT against Olfr1394, 0.0525 (inactive); to CGGAGCAUGAGCCAGAUAUTT against Eipr1, -0.266 (inactive). To CCUACUGUCUAAGAAUACATT against Olfr1138 belongs -1.65 (inactive); to GGUUAUCUUGAAUAAAGCUTT against Zfp346, -0.303 (inactive). In the case of GGUUUACAAGAGUUACAGUTT against Brpf1, the z-score is 0.493 (inactive). To GGCCCACAGUUUGUGACUGTT against Larp7 belongs -1.1 (inactive); to GGCAUCAUAAAGCCAGGCATT against Sybu, -2.42 (active). To GGGAAAGGAAGUUGUUUUGTT against Epha2 belongs 0.878 (inactive); to GGAUUGCCCUGUGGACAAGTT against Nr4a1, 0.963 (inactive); to GCCCUACCAAAGACACUAGTT against Lrch4, -2.31 (active). Then GGUUAACGGAUCAACAUUUTT against Ube2d2a, with 1.71 (inactive); and CCCUCAUACCGCUUAGAACTT against Tctex1d4, with -0.786 (inactive); and GGAUCUAUUGAUGGUUCAUTT against Tprkb, with -1.68 (inactive). Regarding GGUCAGUGGAGCUCUCUAUTT against Fam234a, the z-score was 1.43 (inactive). Then GGUGACAGGUCAGAAAGUCTT against Tor1aip2, with -2.78 (active); and GAGCAAUGAGCAGAGAUUCTT against H2-D4, with 1.93 (inactive); and CGAUACUGUGCAAAGAAUCTT against Nepro, with 0.231 (inactive). As to GCUAUUAAAAUAUGGGAAGTT against Olfr1314, the z-score is 1.28 (inactive). To GGAAAAGUAUCCAUGUCACTT against Impa1 belongs -1.75 (inactive); to GGUAAUAUUUCGUGCUUUATT against Lamb1, 2.1 (active). Then GCAUAAAGCACCCGGAGAGTT against Zbtb32, with -1.53 (inactive); and GUGAAGAGGAGCAGGACUUTT against Klrc3, with 0.261 (inactive).

As to AGGGCACAAAAGGUGACAATT against Rph3al, the z-score is -0.887 (inactive).

As for GGCUUUACGAGGAAAAAGGTT against Pex1, the z-score is 2.09 (active). Then GGGAAGUUUGGUUCUUUGGTT against Msn, with 0.749 (inactive); and GGGUGAUAAGCAGUUAUACTT against Wdr75, with 1.33 (inactive). Then GGACAGCUGUUUCAAUUCUTT against Il1rap, with -0.162 (inactive); and GGCUGUGAAUCUGAAGAGCTT against Chrna6, with 0.241 (inactive); and GGAUGUCUGACUCAGGUCUTT against Olfr829, with 0.0622 (inactive). To CAGCUUGUGCUCGAGUAAATT against Gm3579 belongs -1.14 (inactive); to GGUAGUCAAGUCGAAAGUATT against Ccdc18, -2.19 (active); to GGCCAAAUGACUGAGAUUGTT against Rcan3, 1.35 (inactive). As to GGGCUCUUUAGUACUAGAATT against Spn, the z-score is -0.612 (inactive). Take GGUCCACUGAUUCUGAUAATT against Cyp4a31: the z-score is 1.79 (inactive).

Take GGCAAACAUUUCAAAUACATT against Tgm4: the z-score is 2.12 (active). Then CCCGAAUCUCAGCGUAGAATT against Gm5617, with -0.853 (inactive). Consider GCCACUGUUUGAUCUGAAATT against Fhod1, for which the z-score is 0.943 (inactive). To GCUGAACUGUCUCAGCUCATT against Tmem81 belongs 2.06 (active). Turning to CGGUUACAGGUGAAAUCCUTT against Sval1, the z-score is -1.36 (inactive). Then GGACUACAUGGAUGCCAUGTT against Prkrip1, with 0.482 (inactive); and CCAGAGCUUAUUGAGAUGCTT against Myh4, with -0.475 (inactive). Regarding GGAAUAAAGAAUGGUAUACTT against Zfp280d, the z-score is -0.0544 (inactive). To GGGUGUACCUUAUGUAUUATT against Prpf4 belongs 1.03 (inactive). Then GGUCAUUCGCUUCGAAAAGTT against C1qb, with -2.05 (active); and GAAGAGACCUUCACAAAGUTT against Hnrnpll, with -1.52 (inactive). For the sequence UUCAUUCAUAUGGACAGUUTT against Psg19, the z-score was 1.73 (inactive). To GGCAAAGGACUUCAUGGCUTT against B4galt4 belongs -1.42 (inactive). In the case of CCUCAUGUUAAUCUGGAGATT against Gabre, the z-score was 0.0167 (inactive). Then GGCCUUGAAGGAGAUGCUATT against Rell2, with 0.887 (inactive); and CGUAAUCUUCAUCUUAGUATT against Olfr613, with 0.601 (inactive); and GGAGAAAGAUGGCAUAAUGTT against Slitrk6, with -0.595 (inactive).

Regarding GCAUCUCAAGACGAUGGAUTT against Akap8l, the z-score is 2.3 (active).

As for GGUGUAGGCUGUCCAAUAATT against Rtel1, the z-score is 0.74 (inactive). Then UGUGACUAUUGUUACUGUGTT against Olfr1512, with -1.06 (inactive). To GGAAAAAAAUGCUGUAUACTT against Insm1 belongs -0.599 (inactive); to GCUUCAUGAUGAAUCACCUTT against Otulinl, -2.1 (active); to GGAUCUUCCUCAUCACCCUTT against Ube4a, 0.657 (inactive). On to GGCCAUAGUGAAGAAAGAATT against Plaat3, for which the z-score was -0.754 (inactive). For GGCCCAACACCUUUAUCAUTT against Akt1, the z-score is 2.77 (active). To GGGUUUCCAGUACCUCAAUTT against Serpina6 belongs -1.28 (inactive). Then GCCUCGAUUCACCAAGUGUTT against Ghr, with -0.663 (inactive). To GCUCAGAGCAUGUUGGUGGTT against Dstyk belongs -0.805 (inactive); to GCAAGGAGUUUAUGUGAGUTT against Olfr170, 0.297 (inactive); to GCGAUUUGUGGUUCUCAUATT against Rnf103, -0.559 (inactive). In the case of GGGCUAAGGCGAAAAGACUTT against Msx2, the z-score is 3.24 (active). Then GGAAGAUGAUGUUUUAGGUTT against Pde7a, with 0.271 (inactive); and GGAUAGCUCAUGAUGCUGUTT against Usp13, with -0.885 (inactive); and GGCCUAUUUUUUCAUAGUUTT against Ptprs, with 0.0729 (inactive). Then GAAAUAGAGAUGCCUCUCUTT against Olfr1161, with 2.52 (active); and GGUCUUCUUCGUGUUCAUCTT against Olfr281, with -0.0815 (inactive); and GUGGAAAAUUGAAGGGACGTT against Ndufb3, with 3.69 (active). Then CCACCGAAAUCCUUAUUUUTT against Ppargc1a, with 0.522 (inactive); and GCAACGUGAAACAUAUUCUTT against Cpb1, with 1.69 (inactive).

As for GGGAUGUAUUAGUGAAAGGTT against Dmpk, the z-score was 0.368 (inactive).

For the sequence GGACUUCUUCGAUUGUUCUTT against Chchd1, the z-score was 0.475 (inactive). For GCUGAAGGGUCUCGUAUUGTT against Hes2, the z-score was 0.262 (inactive).

GGUUCUCUGCCAGUUCUGUTT against Mid1: the z-score was 3.32 (active). To GCCAAUGCUUCCAUUACCATT against Abca17 belongs 0.141 (inactive); to GCCAUUCACGACCCACUACTT against Olfr1095, -0.102 (inactive).

For “CCUUCUACCUACUUAUUGGTT against Tomm70a”, the z-score is 0.178 (inactive). To GGGUUAAAGCGGUUUACUUTT against Kcng3 belongs 2.72 (active); to GGGCCAUUGUCAAGGUGAUTT against Olfr632, -0.408 (inactive). Then CCAUCCUAGCUGUGGUAAGTT against Olfr554, with 1.32 (inactive).

With GCCUUGUUUAUAUGCCCAATT against Olfr592, the z-score was 0.0232 (inactive).

On to GGAGAAAAUUGUCAAGAAGTT against Ift122, for which the z-score was -0.824 (inactive). In the case of GGGAGACUGUGAAGCUUUATT against Elk4, the z-score was 3.22 (active).

For the sequence GCUAAACUCCACCAAGACATT against Grid2ip, the z-score was 0.338 (inactive). For GGAGAAUGAGAUCAACCUGTT against Pah, the z-score is 0.618 (inactive).

On to GGAUAUACACAACAGGCACTT against Tceal9, for which the z-score is 0.422 (inactive). As for CGAGAUGAAUUUCUAGUAGTT against Tubgcp3, the z-score was 1.47 (inactive). To GGCGGACGUGAAGAACUUGTT against Letmd1 belongs 1.28 (inactive); to GGAUGAUCAUUCUAGCUGUTT against Hormad1, 0.836 (inactive).

Regarding GGACCAGAGUAACUUGAAUTT against Zfp128, the z-score was -0.66 (inactive). To GGCCGCCAUUUUGGCAAGATT against Fbxo27 belongs 3.41 (active).
